# Compound activity from PubChem.
# Most compounds without a hit are left out; they make up all but 12% or so of the library.
# HP1b chromo inh: HP1-beta chromodomain-methylated histone interaction inhibition; P83916; AlphaScreen HP1-beta / biotin-H3K9me3 peptide binding; Potency, µM (titrated, usually from 114 µM), usual class: inhibitors; actives 0.56% (n = 390,000); note: nearly all actives have a fitted effect of over 70% in size
#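 HP1-beta protein (50 nM final) preincubated 30 min at room temperature with biotinylated H3(1-18)K9me3 peptide (50 nM) in PBS pH 7.4, 0.01% Tween-20, then compound added for 30 min. AlphaScreen streptavidin donor/nickel chelate acceptor beads (10 ug/mL final), 30 min dark, luminescence read.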
# JMJD2A Tudor: inhibitors of human JMJD2A Tudor domain. Potency, µM (top dose mostly 114 µM), actives largely listed as inhibitors. actives 4.4% (n = 390,000). AlphaScreen JMJD2A-Tudor / H3K4me3 peptide binding. AID 504339; note: nearly all actives have a fitted effect of over 50% in size
# Target sequence (O75164 whole entry, looked up, the tested form may be a part): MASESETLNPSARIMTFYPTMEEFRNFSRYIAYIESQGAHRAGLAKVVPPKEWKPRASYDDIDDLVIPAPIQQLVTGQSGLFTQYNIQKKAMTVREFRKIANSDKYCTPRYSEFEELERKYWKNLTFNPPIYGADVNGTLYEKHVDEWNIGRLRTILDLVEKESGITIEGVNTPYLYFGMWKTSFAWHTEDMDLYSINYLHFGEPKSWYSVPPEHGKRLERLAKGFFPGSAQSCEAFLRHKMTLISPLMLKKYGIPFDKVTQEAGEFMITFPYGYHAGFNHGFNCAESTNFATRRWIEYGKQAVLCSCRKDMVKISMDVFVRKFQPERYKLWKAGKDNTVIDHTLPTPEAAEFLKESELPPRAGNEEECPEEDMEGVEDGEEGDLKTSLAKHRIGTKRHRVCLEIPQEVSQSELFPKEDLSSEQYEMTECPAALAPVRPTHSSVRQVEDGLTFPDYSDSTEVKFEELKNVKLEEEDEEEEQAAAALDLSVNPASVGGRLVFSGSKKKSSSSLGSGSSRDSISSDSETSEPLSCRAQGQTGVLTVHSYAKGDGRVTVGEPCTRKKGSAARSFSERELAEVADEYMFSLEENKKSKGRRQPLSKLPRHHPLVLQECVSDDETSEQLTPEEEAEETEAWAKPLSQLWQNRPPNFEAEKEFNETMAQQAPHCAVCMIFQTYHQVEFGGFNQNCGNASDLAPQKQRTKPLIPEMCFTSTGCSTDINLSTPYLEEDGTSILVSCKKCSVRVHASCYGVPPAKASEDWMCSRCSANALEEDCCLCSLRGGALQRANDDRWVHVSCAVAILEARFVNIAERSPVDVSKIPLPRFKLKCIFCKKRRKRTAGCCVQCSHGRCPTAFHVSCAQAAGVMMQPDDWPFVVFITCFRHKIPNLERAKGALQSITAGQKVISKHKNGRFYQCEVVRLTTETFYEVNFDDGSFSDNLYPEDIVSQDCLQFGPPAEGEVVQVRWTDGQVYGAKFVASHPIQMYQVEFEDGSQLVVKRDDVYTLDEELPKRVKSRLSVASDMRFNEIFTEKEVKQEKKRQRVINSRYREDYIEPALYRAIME
# G9a block: inhibitors of human histone lysine methyltransferase G9a | Q96KQ7 | G9a H3K9 monomethylation, AlphaScreen, 2 h | Potency, µM (series often up to 102 µM), usual class: inhibitors | actives 8.8% (n = 350,000) | AID 504332; note: nearly all actives have a fitted effect of over 75% in size
#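 Enzyme 20 nM + cpd, 15 min RT; add b-H3K9 pep 500 nM / SAM 20 uM; 2 h RT; anti-H3K9me1 Ab 0.5 ug/mL + SA donor / anti-rabbit acceptor beads 20 ug/mL each, 10 min; AlphaScreen read.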
# BAZ2B inh: blocks human BAZ2B; AlphaScreen BAZ2B-H3K14Ac peptide displacement; Potency, µM (highest dose often 114 µM), actives largely listed as inhibitors; actives 4.4% (n = 360,000); note: nearly all actives have a fitted effect of over 60% in size
#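 BAZ2B 50 nM plus b-H3(5-23)K14Ac 50 nM, PBS pH 7.4/0.01% Tween-20, 30 min RT; compound added (max 110 uM), 30 min RT; streptavidin donor/Ni-chelate acceptor beads 10 ug/mL final, 20 min dark; AlphaScreen read.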
# Sfp PPTase inh: blocks B. subtilis Sfp PPTase activity | Potency, µM, actives largely listed as inhibitors | AID 1490 | actives 3.5% (n = 310,000) | Q9F4F7 | Biochemical Sfp PPTase activity, qHTS;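 note: the enzyme is Sfp with the accession as filed and its product quenches rhodamine fluorescence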
#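 Reaction rates are the 30-min fluorescence difference (ex 525, em 598 nm) in wells containing 15 nM Sfp, 5 uM rhodamine-CoA and 12.5 uM BHQ-2-YbbR at pH 7.6 with 10 mM MgCl2.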
# Hits are given with their value; - = inactive; ? = inconclusive; . = not tested or not shown; [ ] = dose if it differs, or a comment. Calls come from the whole dose curve; as a rule, active = well fitted curve in the direction sought with a large enough effect; inconclusive = small, poorly fitted or top-dose-only effect, or another doubt; inactive = no such curve, though single readings can be large; an effect the other way counts as inactive or inconclusive.
SMILES,HP1b chromo inh,JMJD2A Tudor,G9a block,BAZ2B inh,Sfp PPTase inh
CCOC(=O)CCN1C(=O)[C@H]2[C@H]3[C@H](O)[C@H](O)C/C(=N/O[C@@H]4O[C@@H](COC(C)=O)[C@@H](OC(C)=O)[C@@H](OC(C)=O)[C@H]4OC(C)=O)[C@@H]3CC[C@@H]2C1=O,.,.,.,.,-
CCOc1ccc(OCC)c(NC(=O)c2cc(-c3cccs3)nc3ccccc23)c1,-,-,-,-,.
C/C(CCC(C)C)=N\NC(=S)NCc1ccccc1,-,56µM,45µM,?,-
O=C(CSc1nc2ccccc2c(=O)n1CCCN1CCOCC1)Nc1ccccc1OC(F)F,-,-,.,.,.
COCCSc1nc2c(c(=O)[nH]c(=O)n2C)n1CCCc1ccccc1,-,-,.,-,?
c1ccc(OCC2CCNCC2)nc1,-,-,79.4µM,-,-
Cc1ccc(C(=O)c2oc3ccccc3c2NC(=O)COc2ccc(C(C)(C)C)cc2)cc1,-,-,-,-,.
CC1(C)Cc2c(sc(NC(=O)C(=O)NCCCN3CCOCC3)c2C#N)CO1,-,-,22.4µM,-,15.8µM
Nc1c(-c2ccc3c(c2)OCCO3)oc2ccccc2c1=O,-,-,50.1µM,-,-
C=CCc1cc(Cl)ccc1OCCOCCNCCOC,?,10µM,?,71µM,-
CCCCOC(=O)c1ccc(NC(=S)NC(=O)c2c(Cl)cnn2C)cc1,-,-,-,-,79µM
CC(C)(C)c1cc(Br)ccc1OCC(=O)Nc1ncn[nH]1,-,-,-,-,-
COc1ccc2nc(SCC(=O)c3c(C)[nH]c4ccccc34)nc(C)c2c1,-,-,-,?,.
CC(=O)N1CCCc2cc(S(=O)(=O)Nc3ccc(C)cc3C)ccc21,-,-,-,?,-
O=C1[C@@H]2CSC(c3ccc(F)cc3)N2C(=O)N1c1ccc(Cl)cc1 (some centres undefined),-,-,-,-,.
Cn1c(=O)c2c(nc(OC3CCCC3)n2C)n(C)c1=O,-,-,.,.,.
CCC(C(=O)Nc1ccc(C)c(C)c1)n1c(=O)c(C(F)(F)F)nc2ccccc21 (centres undefined),-,-,-,-,.
CC(=O)Oc1ccc(C(=C2CCCCC2)c2ccc(OC(C)=O)cc2)cc1,.,.,-[12.7 µM],.,-
CCOc1cccc(/C=C/C(=O)O)c1,-,-,-,-,-
CC(C)C(c1nnnn1C(C)(C)C)N1CCOCC1 (centres undefined),-,39.8µM,39.8µM,-,-
CC(C)COc1ccc(C(=O)Nc2cc(-c3ccccc3)no2)cc1,-,-,-,-,.
CCCOc1ccc(N2C(=O)CC(N3CCN(c4ccccc4OC)CC3)C2=O)cc1 (centres undefined),-,-,45µM,-,-
CO[C@H]1COC(=O)C/C=C\[C@H](C)[C@@H](OC)COC(=O)[C@H](C)COC(=O)C/C=C\[C@@H]1C,.,.,.,.,-
Cc1ccc(NC(=S)N/N=C2\CC(C)(C)Oc3ccc(O)cc32)cc1,-,-,-,-,-
O=C(CCCCC(=O)NCCCc1ccccc1)NCCCc1ccccc1,-,-,.,-,-
SMILES,HP1b chromo inh,JMJD2A Tudor,G9a block,BAZ2B inh,Sfp PPTase inh
CC(C)(C)c1nnc2sc(SCCN3C(=O)c4ccccc4C3=O)nn2c1=O,-,-,-,-,-
CSc1cccc(NC(=S)N2CCC(c3ccccc3)C2)c1 (centres undefined),-,-,-,-,-
CO[C@H]1C[C@@H]2CC[C@@H](C)[C@@](O)(O2)C(=O)C(=O)N2CCCC[C@H]2C(=O)O[C@H]([C@H](C)C[C@@H]2CC[C@@H](OCCO)[C@H](OC)C2)CC(=O)[C@H](C)/C=C(\C)[C@@H](O)[C@@H](OC)C(=O)[C@H](C)C[C@H](C)/C=C/C=C/C=C/1C,.,.,-[12.7 µM],.,-
COc1ccc(CC2(C)OC(c3ccc([N+](=O)[O-])cc3)=NN2C(C)=O)cc1 (centres undefined),?,?,11.2µM,?,-
CC1CC2(CC(C)(C(=O)CSc3n[nH]c(-c4ccccc4Cl)n3)OC2=O)C(=O)O1 (centres undefined),-,?,?,-,-
Cc1ccc(N2CCN(CC(O)COc3cccc4ccccc34)CC2)cc1 (centres undefined),?,45µM,40µM,35µM,?
Cc1cc(OCC(C)C)ccc1/C(O)=C1/C(=O)C(=O)N(Cc2cccnc2)C1c1ccncc1 (centres undefined),-,?,?,-,-
CCN(CC)c1ccc(N=Cc2ccccc2[N+](=O)[O-])cc1,8.9µM,8.9µM,8.9µM,3.2µM,50µM
